# Results from PubChem BioAssay (NCATS).
# This is one part of the list. Results filed as inconclusive are left out. The source made the active and inactive calls. Calls follow the shape of the dose curve; as a rule, active = well fitted inhibition curve with a large enough effect; inconclusive = small, poorly fitted or top-dose-only effect; inactive = flat fitted curve, though single readings scatter.
# System: NanoLuc luciferase (engineered Oplophorus gracilirostris luciferase)
# Test: Biochemical NLuc saturation counterscreen for small molecule modulators of PMP22 gene expression - Nano-Glo assay (AID 1508638)
# Settings: Secreted NLuc enzyme (filtered S16 cell medium), Nano-Glo luminescence; series mostly up to 57.5 µM; activity change, negative = inhibition: at the top concentration
# From the text: Assay Provider: Jim Inglese Ph.D. National Center for Advancing Translational Science, National Institutes of Health, Rockville, MD CMT is a heterogeneous group of neurological disorders that affect approximately 1 in 2,500 people. In particular, the most common form of CMT, CMT1A is genetically linked to the duplication of the PMP22 gene which leads to Schwann cell overexpression, thus manifesting itself as a typical case of dose-sensitive diseases. To identify small molecule compounds that can mediate the expression of PMP22 we developed a phenotypic assay screening strategy by utilizing genome editing techniques to construct Schwann cell lines containing novel reporter technology to monitor the transcriptional or translational regulation of PMP22. For high sensitivity we use a bioluminescent reporter system embedded in the 3' UTR of the PMP22 gene (S16(c9) Pmp22-F2sN) to identify compounds that inhibit gene expression. […] We can further discriminate the effect of all transcriptionally active molecules on PMP22 translation or stability with an assay that incorporates a short NLuc peptide (HiBiT) at the C-terminus of expressed PMP22 (S16(f8) PMP22-HiBiT) allowing alpha complementation and luminescence detection of membrane-associated PMP22 protein. These assays were screened against the NCATS Sytravon Library Collection. Miniaturization of these assays to 1536-well plate format for quantitative high throughput screening (qHTS) yielded rich data sets immediately from the qHTS assay (S16(c9) Pmp22-F2sN), when compared with data from a cell viability assay (Cell TiterGlo) to identify compounds that decreased the output signals through cellular toxicity to streamline the selection process of actives for subsequent characterization using the HiBiT assay (S16(f8) PMP22-HiBiT).
# Biochemical Promega Nano-Glo solution NLuc assay PROTOCOL TABLE (format as described by Inglese J, Shamu CE and Guy RK. 2007) SEQUENCE No. (e.g., 1, 2, 3, etc.); PARAMETER (e.g., Cells, Incubation, Reagent, etc.); VALUE and DESCRIPTION. 1. Reagent. Add 2 uL substrate per well into Greiner 1536-well white/solid bottom high base, medium binding plates. 2. Compounds. Library compounds and controls added at 23nL per well, transferred by Pin Tool. 3. Incubation. Incubate plates 5 min at ambient temperature. 4. Reagent. Add 2uL NLuc enzyme solution per well of Greiner 1536-well plates. 5. Incubation. Incubate plates at room temperature for 10 min., protect from light. 6. Detector. FLuc luminescence measured using CCD-based camera (Viewlux). NOTES (numbers refer to Sequence numbers above; values are from representative experiments) 1. Freshly prepared Nano-Glo Luciferase Assay System reagent per Promega instructions, product N1120, and filtered through […]. 4. Enzyme was obtained by filtering media of S16 cells expressing secreted NLuc (Inglese et al. 2014) grown to 80-90% confluency in DMEM High Glucose, No Phenol Red media + 10% heat inactivated FBS + 1% Pen/Strep supplemented media6. Luminescence Read (Fluc): Clear filter; Exposure = 10 sec, Gain = High, Speed = Slow, Binning = 2X 6. Luminescence Read (Nluc): Clear filter; Exposure = 1 sec, Gain = High, Speed = Slow, Binning = 2X REFERENCES: 1. Inglese J, Shamu CE and Guy RK, Reporting data from high throughput screening of small molecule libraries, Nature Chemical Biology, 2007, 3(8): 438-441. doi.org/10.1038/nchembio0807-438 2. Yasgar A, Shinn P, Jadhav A, Auld DS, Michael S, Zheng W, Austin CP, Inglese J and Simeonov A, Compound Management for Quantitative High-Throughput Screening. J. Assoc. Lab. Auto., 2008, 13: 79-89. doi: 10.1016/j.jala.2007.12.004 3. Inglese, J., Dranchak, P., Moran, J. J., Jang, S. W., Srinivasan, R., Santiago, Y., Zhang, L., Guha, R., Martinez, N., MacArthur, R., Cost, G. J., and Svaren, J. (2014) Genome editing-enabled HTS assays expand drug target pathways for Charcot-Marie-tooth disease, ACS Chem Biol 9, 2594-2602.
# % is scaled to controls: 0 for no effect and ±100 for the full control effect; potency is read from the fitted curve at half-maximal effect.
SMILES,"activity change, negative = inhibition",Potency
CCOc1ccc(NC(=O)c2c(NC(=O)Cc3ccccc3)sc3c2CCC(C)C3)cc1 (stereo not given),-19.8% (inactive),
Cc1cc(OCC(=O)NCC2(N(C)C)CCCCC2)cc(C)c1Cl,-4.49% (inactive),
Cc1cccc(Nc2cc(C)nc(-n3nc(C)cc3C)n2)c1,,6.11 µM (active)
O=C(c1ccc2c(c1)N(Cc1ccc(F)cc1)C(=O)c1ccccc1S2(=O)=O)N1CCN(c2ccccn2)CC1,,3.43 µM (active)
CCOC(=O)c1c(C)[nH]c(CCC(=O)NCCCN2CCN(c3cccc(Cl)c3)CC2)c1C,-7.06% (inactive),
CCOCCCNC(=O)c1c(NC(=O)c2nc(SC)ncc2Cl)sc2c1CCCC2,-16.4% (inactive),
CCCCOc1ccc(CN2C(=O)C(=O)c3cc(Br)cc(C)c32)cc1OC,-8.72% (inactive),
CCOC(=O)c1c(C)[nH]c(CCC(=O)NCCCN2CCN(c3cc(C)ccc3C)CC2)c1C,-14.1% (inactive),
Cc1nnc(SCC(=O)NCc2ccccc2Cl)c2nn(-c3ccccc3)c(C)c12,-19.2% (inactive),
COc1ccc(CCNC(=O)c2cc(=O)c3c(C)cc(C)cc3o2)cc1OC,,0.343 µM (active)
CCC1CCCCN1CCCNC(=O)c1cc2c(Cl)nc3ccccc3c2s1 (stereo not given),-0.443% (inactive),
CC(=O)N1CCCc2cc(S(=O)(=O)N3CCCC(C(=O)N4CCN(c5cccc(Cl)c5)CC4)C3)ccc21 (stereo not given),-13% (inactive),
Cc1ccc(C)n1-c1nnc(N2CCC(C(=O)NCc3ccccc3Cl)CC2)s1,-18.5% (inactive),
CCCn1c2ccccc2c2cnn(CC(=O)NCC3CCN(Cc4ccc(C)cc4)CC3)c(=O)c21,-5.62% (inactive),
CCOC(=O)c1ccc(NC(=O)CSc2nc3c([nH]c4ccccc43)c(=O)n2C)cc1,-7.37% (inactive),
CCCS(=O)(=O)c1ncc(Cl)c(C(=O)Nc2scc(-c3ccccc3)c2C(=O)OCC)n1,-5.14% (inactive),
Cc1ccc(OCCSc2nc3ccc(NC(=O)COc4ccc(C)cc4)cc3s2)cc1,-1.84% (inactive),
Cc1ccc(NC(=O)c2nc(S(=O)(=O)Cc3cccc(C)c3)ncc2Cl)cc1,-7.03% (inactive),
CCc1ccc(C2CC(=O)c3c([nH]c(C(=O)OCc4ccc(C)cc4)c3C)C2)cc1 (stereo not given),-1.46% (inactive),
CC(C)(C)c1ccc(C(=O)NCC(c2ccco2)S(=O)(=O)c2ccc(F)cc2)cc1 (stereo not given),-10.4% (inactive),
COc1ccccc1Nc1c2c(nc3ccc(NC(=O)/C=C/c4cc(OC)c(OC)c(OC)c4)cc13)CCCC2,,4.32 µM (active)
Cc1ccc(CCNC(=O)C2CCN(c3nnc(-n4cccc4CNc4ccc(C)cc4)s3)CC2)cc1,-9.6% (inactive),
COc1ccc(-c2onc(C)c2C)cc1S(=O)(=O)NCC1CCN(Cc2cccc(F)c2)CC1,-5.11% (inactive),
CCC1=Nc2cc(C(=O)NCCCOC(C)C)ccc2Sc2ccc(C)cc21,-4.08% (inactive),
O=C(c1ccc(C(F)(F)F)cc1)N1CCC(c2nc(-c3ccc(S(=O)(=O)N4CCCC4)cc3)no2)CC1,-5.18% (inactive),
